Hits are enriched below; roughly 2.4% of the tested compounds scored in any of these assays.
C diff HTS – blocks growth of Clostridium difficile; Clostridium difficile clinical isolate growth, OD600, 24 h; hits give low values; growth activity, negative = inhibition, % at 16 µg/mL (by protocol); 86,000 compounds, 0.25% hits;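 active = mean growth activity at or below -80% and every replicate also at or below -80%; inconclusive = mean at or below -80% but some replicate above -80%; inactive = mean growth activity above -80%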
Pf Dd2 growth – blocks growth of Plasmodium falciparum Dd2 parasites | activity change, % at 10 µM | P. falciparum Dd2 growth, SYBR Green, 72 h; hits give low values | 94,000 compounds, 2.3% hits; in the data active = activity change below about -80%; inconclusive = no clear call, values can overlap the other calls
Numbers stand for hits; . = inactive; ? = inconclusive; / = no result shown; ! = not active in a repeat.

SMILES | C diff HTS | Pf Dd2 growth
C[C@@H]1CCCCO[C@@H](CN(C)C(=O)Nc2ccc(C(F)(F)F)cc2)[C@@H](C)CN([C@H](C)CO)C(=O)c2cc(NC(=O)Nc3cccc4ccccc34)ccc2O1 | . | .
C[C@@H]1CN([C@H](C)CO)C(=O)Cc2cc(NC(=O)Nc3ccc(C(F)(F)F)cc3)ccc2O[C@H]1CN(C)C(=O)Nc1cccc2ccccc12 | . | -85
C[C@@H]1CCCCO[C@H](CN(C)C(=O)Nc2ccc(F)cc2)[C@@H](C)CN([C@H](C)CO)C(=O)c2cc(NS(=O)(=O)c3cccs3)ccc2O1 | . | .
COc1cc(CN2CC3(CN(C(=O)Nc4c(C)noc4C)C3)c3c([nH]c4cc(OC)ccc34)[C@@H]2CO)cc(OC)c1 | . | -85.2
C[C@@H]1CN([C@H](C)CO)C(=O)c2cc(NC(=O)Nc3ccc(C(F)(F)F)cc3)ccc2O[C@H]1CN(C)C(=O)Nc1cccc2ccccc12 | . | -95
C[C@@H]1CN([C@H](C)CO)C(=O)c2cccc(NC(=O)Nc3ccc(C(F)(F)F)cc3)c2O[C@@H]1CN(C)Cc1ccc(C(=O)Nc2ccccc2N)cc1 | . | -90
O=C(N[C@@H]1CC[C@H](CCNC(=O)C2CC2)O[C@@H]1CO)c1ccncc1 | . | /
COCC(=O)N1[C@H](CO)[C@H](c2ccccc2)[C@@H]1C#N | . | .
COc1ccc(NC(=O)Nc2ccc3c(c2)C(=O)N([C@H](C)CO)C[C@H](C)[C@H](CN(C)Cc2ccncc2)O3)cc1 | . | .
CCC(=O)N1[C@@H](C#N)[C@@H](c2ccccc2-c2cccc(C)c2)[C@@H]1CO | . | .
Cc1cccc(-c2ccc([C@H]3[C@H]4CN(S(=O)(=O)c5cccc(C)c5)CCCCN4[C@H]3CO)cc2)c1 | . | -86
CO[C@@H]1CN(C)C(=O)c2ccc(NC(=O)Nc3ccccc3Cl)cc2OC[C@H](C)NC[C@@H]1C | / | .
C[C@@H]1CN([C@@H](C)CO)S(=O)(=O)c2ccc(-c3cccc(C#N)c3)cc2O[C@H]1CN(C)Cc1cccc(F)c1 | . | -84
COc1ccc(-c2ccc3c(c2)[C@H]2[C@H](CCN2Cc2ccncc2)[C@@H](CO)N3)cc1 | . | -82
COCC(=O)Nc1ccc2c(c1)C(=O)N(C)C[C@@H](OC)[C@@H](C)CN(Cc1ccncc1)[C@@H](C)CO2 | / | .
C[C@@H]1CN([C@H](C)CO)S(=O)(=O)c2ccc(/C=C/c3ccccc3)cc2O[C@H]1CN(C)Cc1cccnc1 | . | -86
Cc1cccc(S(=O)(=O)N2CCCCN3[C@H](CO)[C@H](c4ccc(-c5ccccc5)cc4)[C@@H]3C2)c1 | . | .
O=C(c1ccccc1)N1CC2(C1)[C@H](c1ccccc1)[C@H](CO)N2CC1CC1 | . | .
COc1ccc(NC(=O)Nc2ccc3c(c2)CC(=O)N([C@@H](C)CO)C[C@H](C)[C@H](CN(C)Cc2ccc(Cl)c(Cl)c2)O3)cc1 | . | .
COc1ccc(-c2cnc3c(c2)C(=O)N([C@H](C)CO)C[C@@H](C)[C@@H](CN(C)C(=O)C2CCC2)O3)cc1 | . | .
O=C(C[C@H]1C[C@H]2c3cc(NC(=O)c4ccc5c(c4)OCO5)ccc3O[C@H]2[C@H](CO)O1)NCC1CC1 | . | .
C[C@@H]1CN([C@@H](C)CO)C(=O)c2cccc(N(C)C)c2O[C@H]1CN(C)S(=O)(=O)c1ccccc1 | . | .
C[C@H]1CN([C@@H](C)CO)C(=O)c2cc(NC(=O)Cc3cn(C)c4ccccc34)ccc2O[C@@H]1CN(C)S(=O)(=O)c1ccccc1 | . | -84
COCC#Cc1cnc2c(c1)C(=O)N([C@H](C)CO)C[C@H](C)[C@H](CN(C)C(=O)c1ccc(F)cc1)O2 | . | .
CC(C)c1cn(CC[C@@H]2CC[C@@H](NC(=O)C3CCOCC3)[C@@H](CO)O2)nn1 | . | .
SMILES | C diff HTS | Pf Dd2 growth
C[C@H]1CN([C@@H](C)CO)C(=O)c2c(c3ccccc3n2C)-c2ccccc2CO[C@@H]1CN(C)S(=O)(=O)c1cccc(C#N)c1 | . | .
C[C@@H]1CCCCO[C@H](CN(C)Cc2ccc(Cl)c(Cl)c2)[C@H](C)CN([C@@H](C)CO)C(=O)c2cc(NC(=O)Nc3ccc(F)cc3)ccc2O1 | / | -85
COc1ccc(NC(=O)Nc2ccc3c(c2)C(=O)N([C@@H](C)CO)C[C@H](C)[C@H](CN(C)C(=O)Nc2ccc4c(c2)OCO4)OCCCC[C@@H](C)O3)cc1 | . | -82
COc1ccc(S(=O)(=O)N(C)C[C@H]2OCCCC[C@H](C)Oc3ccc(NS(=O)(=O)c4ccc(C)cc4)cc3C(=O)N([C@@H](C)CO)C[C@H]2C)cc1 | . | -82
COc1ccc(C#Cc2ccc([C@H]3[C@@H](CO)N4CCCCN(C(=O)Nc5ccc(F)cc5)C[C@H]34)cc2)cc1 | . | .
CN1CCN(C(=O)C[C@@H]2CC[C@@H]3[C@H](COC[C@@H](O)CN3Cc3ccc4c(c3)OCO4)O2)CC1 | / | .
Cc1ccc(S(=O)(=O)Nc2ccc3c(c2)C(=O)N([C@H](C)CO)C[C@H](C)[C@H](CN(C)C(=O)Nc2cccc4ccccc24)OCCCC[C@@H](C)O3)cc1 | . | .
C[C@H]1CN([C@@H](C)CO)S(=O)(=O)c2ccc(C#Cc3ccncc3)cc2O[C@H]1CN(C)S(=O)(=O)c1ccccc1 | . | .
C[C@@H]1CN([C@@H](C)CO)C(=O)c2cc(NC(=O)Nc3cccc4ccccc34)ccc2O[C@@H](C)CCCCO[C@@H]1CN(C)S(=O)(=O)c1cccs1 | . | -90
CC(C)NC(=O)Nc1ccc2c(c1)CC(=O)N([C@@H](C)CO)C[C@@H](C)[C@@H](CN(C)S(=O)(=O)c1cccs1)O2 | . | .
C[C@@H]1CN([C@@H](C)CO)C(=O)c2cc(NC(=O)Nc3ccc4c(c3)OCO4)ccc2O[C@@H](C)CCCCO[C@H]1CN(C)C(=O)Cc1ccccc1 | . | .
CCCNC(=O)[C@@H]1N[C@@H]2c3ccc(C4=CCCCC4)c(=O)n3C[C@@H]2[C@H]1CO | . | .
COc1ccc(CN(C)C[C@@H]2OCCCC[C@@H](C)Oc3ccc(NC(=O)Nc4ccccc4)cc3C(=O)N([C@@H](C)CO)C[C@@H]2C)cc1 | . | .
CC(=O)N[C@@H]1CC[C@@H](CCNC(=O)C2CCC2)O[C@@H]1CO | . | .
CN(C)CC(=O)N1CC2(C1)[C@@H](c1ccccc1)[C@@H](CO)N2S(=O)(=O)c1ccccc1 | . | .
C[C@H](CO)N1C[C@H](C)[C@@H](CN(C)C(=O)Cc2ccccc2)OCCCC[C@H](C)Oc2ccc(NC(=O)Cc3ccccc3)cc2C1=O | . | .
O=C(C[C@H]1C[C@H]2c3cc(NC(=O)Cc4ccncc4)ccc3O[C@H]2[C@H](CO)O1)NCc1cccnc1 | . | .
CCC(=O)N1CC2(C1)CN(S(=O)(=O)c1ccccc1)[C@@H](CO)c1[nH]c3cc(OC)ccc3c12 | . | -93
C[C@@H]1CN([C@H](C)CO)C(=O)Cc2cc(NC(=O)Nc3ccc(F)cc3)ccc2O[C@H]1CN(C)S(=O)(=O)c1cn(C)cn1 | / | .
C[C@@H]1CCCCO[C@@H](CN(C)CC2CC2)[C@H](C)CN([C@@H](C)CO)C(=O)c2cc(NS(=O)(=O)c3ccc(Cl)cc3)ccc2O1 | . | .
COc1ccc2c3c(n(C)c2c1)[C@H](CO)N(C(=O)Nc1ccc(F)cc1)CC31CCN(C(=O)c2ccc3c(c2)OCO3)CC1 | . | -88.2

From PubChem BioAssay
